Test results from PubChem BioAssay (Tox21).
A number with no mark means an inactive call. Records with an inconclusive call do not appear. Entries that show only a call come without a potency. Calls of active or inactive are those of the source. Unless noted, calls come from the whole dose curve; as a rule, active = well fitted curve in the direction sought with a large enough effect in the repeat runs; inconclusive = weak or mixed curves; inactive = no such curve, though single readings can be large; an effect the other way counts as inactive or inconclusive.

Legend:
[1] = target: Progesterone receptor (Homo sapiens) (UniProt P06401); test: qHTS assay to identify small molecule agonists of the progesterone receptor (PR) signaling pathway (AID 1346784; calls by dose curve; note: nearly all actives have a fitted effect of over 30% in size; note: potency is the fitted concentration of half-maximal effect)
Chain of Progesterone receptor (Homo sapiens) (P06401 whole entry, looked up): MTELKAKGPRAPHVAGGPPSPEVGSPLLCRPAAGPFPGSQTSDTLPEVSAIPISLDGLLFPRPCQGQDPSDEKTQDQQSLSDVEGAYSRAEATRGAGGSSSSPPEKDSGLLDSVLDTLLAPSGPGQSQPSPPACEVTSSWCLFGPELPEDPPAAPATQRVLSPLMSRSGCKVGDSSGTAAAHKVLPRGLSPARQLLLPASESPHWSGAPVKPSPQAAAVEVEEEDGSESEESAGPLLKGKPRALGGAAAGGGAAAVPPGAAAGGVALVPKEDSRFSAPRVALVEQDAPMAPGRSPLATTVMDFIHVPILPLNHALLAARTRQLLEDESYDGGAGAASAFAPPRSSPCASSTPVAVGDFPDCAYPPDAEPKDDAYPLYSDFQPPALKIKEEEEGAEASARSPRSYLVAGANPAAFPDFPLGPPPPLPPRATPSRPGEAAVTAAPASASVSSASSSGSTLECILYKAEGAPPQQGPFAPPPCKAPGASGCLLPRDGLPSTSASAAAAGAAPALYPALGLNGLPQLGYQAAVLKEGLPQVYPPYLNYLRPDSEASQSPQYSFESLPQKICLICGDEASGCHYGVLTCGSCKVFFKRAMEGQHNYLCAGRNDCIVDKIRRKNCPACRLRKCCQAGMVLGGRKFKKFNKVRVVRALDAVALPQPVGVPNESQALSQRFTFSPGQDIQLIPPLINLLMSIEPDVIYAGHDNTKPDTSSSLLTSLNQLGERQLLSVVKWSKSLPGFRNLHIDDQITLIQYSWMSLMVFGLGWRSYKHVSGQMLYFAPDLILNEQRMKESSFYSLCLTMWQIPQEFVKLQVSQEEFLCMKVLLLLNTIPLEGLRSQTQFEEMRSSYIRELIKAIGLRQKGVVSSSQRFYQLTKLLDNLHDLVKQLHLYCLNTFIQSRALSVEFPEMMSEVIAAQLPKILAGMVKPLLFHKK
Summary of the method: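 Fluorescence from LiveBLAzer B/G FRET substrate cleavage (2 hr, RT) reported PR activation in PR-UAS-bla HEK 293T cells treated 16 hr at 37C/5% CO2 with compounds; medium contained 2% charcoal-stripped FBS.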

[2] = qHTS assay to identify small molecule antagonists of the progesterone receptor (PR) signaling pathway - cell viability counter screen (AID 1346798); note: nearly all actives have a fitted effect of over 50% in size; note: potency is the fitted concentration of half-maximal effect; for activity change, negative = cytotoxicity: series mostly up to about 92 µM
Summary of the method: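 CellTiter-Glo luminescence; PR-UAS-bla HEK293T, 3,000 cells/well; compound + R5020, 16 hr, 37C/5% CO2; 30 min RT before read.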

[3] = qHTS assay to identify small molecule agonists of the progesterone receptor (PR) signaling pathway - cell viability counter screen (AID 1346799; calls by dose curve; note: nearly all actives have a fitted effect of over 45% in size; note: potency is the fitted concentration of half-maximal effect)
Summary of the method: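 In parallel with the beta-lactamase readout, cytotoxicity toward PR-UAS-bla HEK293T cells was measured by CellTiter-Glo luminescence following 16 hr compound incubation in 2% charcoal-stripped FBS medium.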

[4] = qHTS assay to identify small molecule antagonists of the TGF-beta/Smad signaling pathway - cell viability counter screen (AID 1346824); note: nearly all actives have a fitted effect of over 50% in size
Summary of the method: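 Cytotoxicity counter-screen run in the same wells as the beta-lactamase Smad reporter read: CellTiter-Glo luminescence after 30 min at room temperature. HEK 293T SBE-bla cells had 5 hr compound exposure at 37 C with TGF-beta1 (0.25 ng/mL stock).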

[5] = qHTS assay to identify small molecule agonists of the TGF-beta/Smad signaling pathway - cell viability counter screen (AID 1346829); note: top concentration of the series differs between compounds; nearly all actives have a fitted effect of over 45% in size
Summary of the method: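 In parallel with the Smad reporter read, viability of HEK 293T cells stably carrying SBE-bla is quantified by ATP luminescence following 5 hr compound treatment.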

[6] = qHTS assay to identify small molecule agonists of the TGF-beta/Smad signaling pathway (AID 1346859; active = well fitted activation curve with a large enough effect in the signal ratio in the repeat runs, not every such curve was filed as active; the % refers to the signal ratio; note: series mostly up to about 77 µM)
Summary of the method: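 After overnight seeding, SBE-bla HEK 293T cells are dosed with compounds in DMSO and kept 5 hr at 37 C, 5% CO2. LiveBLAzer-type FRET substrate is then applied for 2 hr at room temperature.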

[7] = target: Thyrotropin-releasing hormone receptor (Homo sapiens) (UniProt P34981); test: qHTS assay to identify small molecule antagonists of the thyrotropin-releasing hormone receptor (TRHR) signaling pathway (AID 1346877; active = well fitted inhibition curve with a large enough effect in the repeat runs, not every such curve was filed as active; note: series mostly up to about 51 µM)
Chain of Thyrotropin-releasing hormone receptor (Homo sapiens) (P34981 whole entry, looked up): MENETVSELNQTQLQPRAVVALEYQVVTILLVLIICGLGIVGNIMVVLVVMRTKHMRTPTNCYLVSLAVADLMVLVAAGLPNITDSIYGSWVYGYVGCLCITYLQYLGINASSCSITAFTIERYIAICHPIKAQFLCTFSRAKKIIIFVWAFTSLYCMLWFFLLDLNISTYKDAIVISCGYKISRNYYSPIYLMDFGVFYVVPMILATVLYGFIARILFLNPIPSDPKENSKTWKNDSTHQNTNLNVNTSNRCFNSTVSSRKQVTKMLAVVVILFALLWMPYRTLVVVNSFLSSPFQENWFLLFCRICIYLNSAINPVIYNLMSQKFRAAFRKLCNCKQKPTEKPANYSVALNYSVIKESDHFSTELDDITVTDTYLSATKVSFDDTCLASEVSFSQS
Summary of the method: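 Intracellular calcium fluorescence, read kinetically every second over 3 min, reports TRH-evoked signalling in HEK293 cells carrying TRHR. Test compounds were added 5 min ahead of a 1 nM TRH challenge.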

[8] = target: Thyrotropin-releasing hormone receptor (Homo sapiens) (UniProt P34981); test: qHTS assay to identify small molecule agonists of the thyrotropin-releasing hormone receptor (TRHR) signaling pathway (AID 1346891; calls by dose curve;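 note: HEK293 cells expressing TRHR with calcium dye readout; series mostly up to about 58 µM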)
Summary of the method: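 Compounds were tested as agonists at 15 concentrations, in triplicate, on TRHR-Hek293 cells; calcium-sensitive dye fluorescence was recorded for 3 min following addition.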

[9] = Human pregnane X receptor (PXR) small molecule agonists, qHTS cell viability counter screen (AID 1346977); note: nearly all actives have a fitted effect of over 50% in size; note: potency is the fitted concentration of half-maximal effect
Summary of the method: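 Viability counter screen: CellTiter-Fluor signal in PXR-Luc HepG2 cells, 24hr compound exposure, 37C, 5% CO2.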

[10] = Caspase-3/7 induction in HepG2 cells by small molecules, qHTS assay (AID 1346978); note: nearly all actives have a fitted effect of over 15% in size
Summary of the method: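 Caspase-3/7 induction was measured by Caspase-Glo 3/7 luminescence (30 min, room temperature) after a 17 hr compound exposure of wild-type HepG2 cells seeded at 2,000 per well and pre-incubated 5 hr.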

[11] = Caspase-3/7 induction in CHO-K1 cells by small molecules, qHTS assay (AID 1346980); note: nearly all actives have a fitted effect of over 15% in size
Summary of the method: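 Luminescent Caspase-Glo 3/7 read (30min, room temperature) quantified apoptosis induction. Cells were wild-type CHO-K1, treated with compound for 17hr at 37 C and 5% CO2.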

[12] = target: Cytochrome P450 2D6 (Homo sapiens) (UniProt P10635); test: Cytochrome P450 Family 2 Subfamily D Member 6 (CYP2D6) small molecule antagonists: luciferase reporter qHTS assay (AID 1671196); note: nearly all actives have a fitted effect of over 50% in size; note: potency is the fitted concentration of half-maximal effect; for activity change, negative = inhibition: series mostly up to about 120 µM
Chain of Cytochrome P450 2D6 (Homo sapiens) (P10635 whole entry, looked up): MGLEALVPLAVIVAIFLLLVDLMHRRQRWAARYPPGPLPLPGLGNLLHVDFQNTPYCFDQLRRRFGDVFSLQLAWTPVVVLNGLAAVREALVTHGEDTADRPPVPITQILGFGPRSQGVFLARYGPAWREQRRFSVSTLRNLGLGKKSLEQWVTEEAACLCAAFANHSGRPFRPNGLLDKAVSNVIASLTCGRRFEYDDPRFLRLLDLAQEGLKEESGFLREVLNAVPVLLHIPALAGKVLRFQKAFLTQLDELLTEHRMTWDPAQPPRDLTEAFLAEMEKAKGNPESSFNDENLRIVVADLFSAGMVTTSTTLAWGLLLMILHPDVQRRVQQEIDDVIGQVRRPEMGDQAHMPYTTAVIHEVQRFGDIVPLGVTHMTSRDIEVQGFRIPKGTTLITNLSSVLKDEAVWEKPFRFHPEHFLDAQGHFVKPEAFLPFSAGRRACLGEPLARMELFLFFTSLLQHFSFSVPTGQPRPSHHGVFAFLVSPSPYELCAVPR
Summary of the method: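 Read-out is luminescence from luciferin formed by CYP2D6 turnover of a proluciferin substrate, recorded as relative luminescence units. Reactions ran 1 h at room temperature after NADPH regeneration solution was added.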

[13] = target: Cytochrome P450 2C19 (Homo sapiens) (UniProt P33261); test: Cytochrome P450 Family 2 Subfamily C Member 19 (CYP2C19) small molecule antagonists: luciferase reporter qHTS assay (AID 1671197); note: nearly all actives have a fitted effect of over 65% in size; note: potency is the fitted concentration of half-maximal effect; for activity change, negative = inhibition: series mostly up to about 120 µM
Chain of Cytochrome P450 2C19 (Homo sapiens) (P33261 whole entry, looked up): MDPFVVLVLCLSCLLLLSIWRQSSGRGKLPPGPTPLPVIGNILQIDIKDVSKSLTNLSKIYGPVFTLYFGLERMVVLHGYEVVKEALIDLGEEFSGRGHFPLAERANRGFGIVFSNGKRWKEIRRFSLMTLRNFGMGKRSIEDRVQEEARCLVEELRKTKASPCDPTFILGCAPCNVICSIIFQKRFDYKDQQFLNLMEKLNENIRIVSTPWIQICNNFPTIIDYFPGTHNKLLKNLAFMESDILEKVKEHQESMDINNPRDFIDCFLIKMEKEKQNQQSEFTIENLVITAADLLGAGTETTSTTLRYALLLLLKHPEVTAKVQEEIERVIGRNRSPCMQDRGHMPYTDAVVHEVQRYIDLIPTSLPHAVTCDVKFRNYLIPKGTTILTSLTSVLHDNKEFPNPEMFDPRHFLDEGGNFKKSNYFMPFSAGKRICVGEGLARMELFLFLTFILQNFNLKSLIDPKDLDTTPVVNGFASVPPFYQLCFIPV
Summary of the method: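 Compounds were tested on CYP2C19 activity via proluciferin conversion to luciferin. The 37C, 1 h reaction followed NADPH addition; detection reagent stopped it.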

[14] = target: Progesterone receptor (Homo sapiens) (UniProt P06401); test: qHTS assay to identify small molecule antagonists of the progesterone receptor (PR) signaling pathway (AID 1346795; active = well fitted inhibition curve with a large enough effect in the signal ratio in the repeat runs, not every such curve was filed as active; the % refers to the signal ratio; note: potency is the fitted concentration of half-maximal effect)
Summary of the method: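 Fluorescence intensity measured 2 hr after adding beta-lactamase FRET substrate to PR-UAS-bla HEK293T cells that had been co-treated 16 hr with compound and 1 nM R5020 (final concentration) in 2% charcoal-stripped FBS.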

[15] = Caspase-3/7 induction in CHO-K1 cells by small molecules, qHTS cell viability counter screen (AID 1346979); note: nearly all actives have a fitted effect of over 35% in size
Summary of the method: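 Viability readout by fluorescence (CellTiter-Fluor) on wild-type CHO-K1 cells exposed for 16hr at 37C and 5% CO2 to compounds delivered in DMSO; reagent incubated 1hr before reading.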

[16] = target: Nuclear receptor subfamily 1 group I member 2 (Homo sapiens) (UniProt O75469); test: Human pregnane X receptor (PXR) small molecule agonists, qHTS assay (AID 1346982); note: nearly all actives have a fitted effect of over 35% in size; note: potency is the fitted concentration of half-maximal effect
Chain of Nuclear receptor subfamily 1 group I member 2 (Homo sapiens) (O75469 whole entry, looked up): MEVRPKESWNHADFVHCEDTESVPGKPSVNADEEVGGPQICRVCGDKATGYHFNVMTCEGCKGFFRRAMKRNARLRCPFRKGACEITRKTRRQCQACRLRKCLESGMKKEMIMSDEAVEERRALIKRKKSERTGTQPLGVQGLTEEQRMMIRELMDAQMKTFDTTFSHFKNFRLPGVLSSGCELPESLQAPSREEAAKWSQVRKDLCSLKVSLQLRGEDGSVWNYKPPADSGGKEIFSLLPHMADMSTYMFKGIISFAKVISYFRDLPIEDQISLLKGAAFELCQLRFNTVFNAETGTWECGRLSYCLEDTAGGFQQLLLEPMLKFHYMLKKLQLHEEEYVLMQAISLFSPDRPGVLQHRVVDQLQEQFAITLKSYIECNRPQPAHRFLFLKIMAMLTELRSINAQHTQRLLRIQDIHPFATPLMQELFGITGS
Summary of the method: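 Luciferase signal from ONE-Glo (30 min, room temperature) measured activation of hPXR-driven CYP3A4 reporter expression in PXR-Luc HepG2 cells treated with compounds for 24 hr at 37 C.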

[17] = Caspase-3/7 induction in HepG2 cells by small molecules, qHTS cell viability counter screen (AID 1346981); note: series mostly up to about 92 µM; nearly all actives have a fitted effect of over 30% in size
Summary of the method: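 HepG2, WT, 2,000 cells/well; 5 hr pre-incubation 37 C/5% CO2; compound pin-transferred from DMSO; 16 hr exposure; CellTiter-Fluor, 1 hr; fluorescence read.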

[18] = target: Nuclear receptor subfamily 1 group I member 2 (Rattus norvegicus) (UniProt Q9R1A7); test: Rat pregnane X receptor (rPXR) activation by small molecules, qHTS assay (AID 1346983); conditions: rPXR luciferase reporter cells, One-Glo luminescence, 24 h; hits give high values; note: nearly all actives have a fitted effect of over 20% in size
Chain of Nuclear receptor subfamily 1 group I member 2 (Rattus norvegicus) (Q9R1A7 whole entry, looked up): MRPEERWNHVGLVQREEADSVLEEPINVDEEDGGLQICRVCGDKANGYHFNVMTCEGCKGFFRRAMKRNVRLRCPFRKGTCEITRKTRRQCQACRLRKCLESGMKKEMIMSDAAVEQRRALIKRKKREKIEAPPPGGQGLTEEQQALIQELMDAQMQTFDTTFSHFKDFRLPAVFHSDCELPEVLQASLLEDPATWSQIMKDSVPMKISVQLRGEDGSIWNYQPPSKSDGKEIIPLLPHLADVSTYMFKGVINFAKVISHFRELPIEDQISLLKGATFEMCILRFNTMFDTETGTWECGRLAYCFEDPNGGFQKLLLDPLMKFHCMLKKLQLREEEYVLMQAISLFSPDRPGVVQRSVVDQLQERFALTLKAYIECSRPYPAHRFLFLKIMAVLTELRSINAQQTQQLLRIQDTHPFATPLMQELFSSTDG
Summary of the method: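 Luminescent readout (One-Glo luciferase, 30 min room temperature) followed 24 hr compound treatment at 37 C of rPXR cells plated 2,000 per well and preincubated 5hr; qHTS format with compounds delivered in DMSO.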

[19] = target: Nuclear receptor subfamily 1 group I member 2 (Homo sapiens) (UniProt O75469); test: CYP3A4 induction through human pregnane X receptor (PXR) by small molecules, qHTS assay (AID 1346984); note: nearly all actives have a fitted effect of over 40% in size
Summary of the method: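 Luminescence readout: luciferase signal after One-Glo (30 min, room temperature), following 3 h at 37C with 3uM final Luciferin-IPA P450 substrate. Cells were DPX-2 (HepG2, PXR/CYP3A4-luc co-transfected) dosed for 24 h.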

[20] = target: Nuclear receptor subfamily 1 group I member 2 (Homo sapiens) (UniProt O75469); test: Human pregnane X receptor (PXR) activation by small molecules, qHTS assay (AID 1346985); note: nearly all actives have a fitted effect of over 40% in size
Summary of the method: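 DPX-2 cells (HepG2 co-transfected with a PXR response element and a CYP3A4-promoter luciferase construct) were seeded at 2,000 per well, rested 5 hr at 37C, then exposed to DMSO-dissolved compounds for 24 hr. Activation was read as luciferase luminescence.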

With `O=S(=O)(O)c1ccc(N=Nc2c(O)ccc3ccccc23)cc1` the Potency [1] was “inactive”, the Potency [2] was 8.63 µM (active) and the Potency [3] was 7.7 µM (active). The Potency [4] was “inactive”, the Potency [5] was “inactive” and the Potency [6] was “inactive”. For the same molecule, the Potency [7] was “inactive”, the outcome [8] was “inactive” and the Potency [9] was 27.3 µM (active). For the same molecule, the Potency [10] was “inactive”, the Potency [11] was “inactive” and the Potency [12] was 35.6 µM (active). For the same molecule, the Potency [13] was 11.2 µM (active).
In the case of `OC/C=C/CO`, the Potency [1] is reported as “inactive”, the Potency [14] is reported as “inactive” and the Potency [2] is reported as “inactive”. The Potency [5] was “inactive”, the Potency [6] was “inactive” and the Potency [7] was “inactive”. The outcome [8] was “inactive”, the Potency [9] was “inactive” and the Potency [10] was “inactive”. The Potency [15] was “inactive”, the Potency [11] was “inactive” and the Potency [16] was “inactive”. For the same molecule, the Potency [12] was 17.8 µM (active) and the Potency [13] was “inactive”.
With `CC(C)(C)C1CCC(=O)CC1` the Potency [1] was “inactive”, the Potency [14] was “inactive” and the Potency [3] was “inactive”. The Potency [5] was “inactive”, the Potency [6] was “inactive” and the Potency [7] was “inactive”. For the same molecule, the outcome [8] was “inactive”, the Potency [9] was “inactive” and the Potency [10] was “inactive”. The Potency [11] was “inactive”, the Potency [17] was “inactive” and the Potency [16] was “inactive”. For the same molecule, the Potency [12] was “inactive” and the Potency [13] was 7.96 µM (active).
In the case of `O=C(O)CN(CCN(CC(=O)O)CC(=O)O)CC(=O)O`, the Potency [1] is reported as 0.0097 µM (active), the activity change, negative = inhibition [14] is reported as 7.88% [at 3.27 µM] and the activity change, negative = cytotoxicity [2] is reported as 3.78% [at 3.27 µM]. It also gave a viability change, negative = cytotoxic [4] of -0.549% [at 2.72 µM], an activation [6] of -0.839% [at 2.72 µM] and an activity change, negative = cytotoxicity [9] of 0.665% [at 3.27 µM]. For the same molecule, the caspase activation [10] was -0.861% [at 3.27 µM], the caspase-3/7 activation [11] was -0.0599% [at 3.27 µM] and the activity change, negative = cytotoxicity [17] was -2.26% [at 3.27 µM].
With `O=c1[nH]c2ccccc2n1CCCN1CCN(C(c2ccccc2)c2ccccc2)CC1` the Potency [1] was “inactive”, the Potency [14] was 29.8 µM (active) and the Potency [4] was “inactive”. The Potency [5] was “inactive”, the Potency [9] was 33.5 µM (active) and the Potency [11] was “inactive”. For the same molecule, the Potency [16] was 4.22 µM (active) and the Potency [12] was 0.692 µM (active).
With `Cc1cc(-n2nc3ccc(Cl)cc3n2)c(O)c(C(C)(C)C)c1` the Potency [1] was “inactive”, the Potency [14] was “inactive” and the Potency [3] was “inactive”. The Potency [4] was “inactive”, the Potency [5] was “inactive” and the Potency [6] was “inactive”. For the same molecule, the Potency [9] was “inactive”, the Potency [10] was “inactive” and the Potency [15] was “inactive”. The Potency [11] was “inactive”, the Potency [17] was “inactive” and the Potency [16] was “inactive”. For the same molecule, the max activation [18] was -2.8%, the Potency [19] was “inactive” and the Potency [20] was “inactive”. The Potency [12] was “inactive” and the Potency [13] was “inactive”.
With `CCCCCCCCCCCC(=O)OCC(C)OC(=O)CCCCC(=O)O` (centres undefined) the Potency [1] was “inactive”, the Potency [14] was “inactive” and the Potency [3] was “inactive”. The Potency [4] was “inactive”, the Potency [5] was “inactive” and the Potency [6] was “inactive”. The Potency [7] was “inactive”, the outcome [8] was “inactive” and the Potency [9] was “inactive”. The Potency [11] was “inactive”, the Potency [17] was “inactive” and the Potency [16] was “inactive”. The Potency [12] was “inactive” and the Potency [13] was “inactive”.
